According to PubChem BioAssay (NCI):
Values joined by “and” are separate entries in the source; they are usually repeats but may differ in a detail not shown here. Identical values can stand only once. Compounds without any hit were thinned out: in the full panel of roughly 83,000, 20% have a hit.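 Single-dose data. Exposure time 48 hours. Values below 10 considered active.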 Active and inactive are the calls of the source.

Columns and labels:
Assay in all cases: NCI-60 one-dose screen, 48 h (100 = growth as untreated, 0 = no growth, -100 = all killed)
Details in all cases: 10 µM unless noted
SR leukemia = test system: SR leukemia
RPMI-8226 leukemia = test system: RPMI-8226 leukemia
OVCAR-8 ovarian = test system: OVCAR-8 ovarian
OVCAR-5 ovarian = test system: OVCAR-5 ovarian
OVCAR-4 ovarian = test system: OVCAR-4 ovarian
SK-OV-3 ovarian = test system: SK-OV-3 ovarian
IGROV1 ovarian = test system: IGROV1 ovarian
OVCAR-3 ovarian = test system: OVCAR-3 ovarian
HS 578T breast = test system: HS 578T breast
NCI/ADR-RES ovarian = test system: NCI/ADR-RES ovarian

Measured: growth

NC1=CC(=O)c2cccnc2C1=O
inactive: SK-OV-3 ovarian 58%
active: SR leukemia -27% | RPMI-8226 leukemia -25.7% | OVCAR-8 ovarian -5.58% | OVCAR-5 ovarian -70.8% | OVCAR-4 ovarian -84.5% | IGROV1 ovarian -53.7% | OVCAR-3 ovarian -1.02% | HS 578T breast -10.3% | NCI/ADR-RES ovarian 1.37%

COc1ccc2c(O)c(/C=C3\N=Nc4nc(C)ccc43)oc2c1CC1CCNCC1
active: SR leukemia -27.5%
inactive: RPMI-8226 leukemia 96.7% | OVCAR-8 ovarian 68.4% | OVCAR-5 ovarian 65% | OVCAR-4 ovarian 74.2% | SK-OV-3 ovarian 80.8% | IGROV1 ovarian 60.8% | OVCAR-3 ovarian 83.8% | HS 578T breast 57.9% | NCI/ADR-RES ovarian 104%

O=C1/C(=C/c2ccc(-c3cccc(C(F)(F)F)c3)o2)SC(=S)N1CCc1ccc(O)cc1
inactive: SR leukemia 32.5% | RPMI-8226 leukemia 68.3% | OVCAR-8 ovarian 15.2% | OVCAR-5 ovarian 82.7% | OVCAR-4 ovarian 48.5% | SK-OV-3 ovarian 85.4% | IGROV1 ovarian 48.8% | OVCAR-3 ovarian 63.4% | HS 578T breast 69.4% | NCI/ADR-RES ovarian 81.7%

Cc1ccc2[nH]c(=S)[nH]c(=O)c2c1
inactive: SR leukemia 90.7% | RPMI-8226 leukemia 109% | OVCAR-8 ovarian 104% | OVCAR-5 ovarian 107% | OVCAR-4 ovarian 102% | SK-OV-3 ovarian 105% | IGROV1 ovarian 103% | OVCAR-3 ovarian 105% | HS 578T breast 104% | NCI/ADR-RES ovarian 104%

O=Nc1ccc(NO)c2ccccc12
inactive: SR leukemia 106% and 43.8% | RPMI-8226 leukemia 92.2% and 54.7% | OVCAR-8 ovarian 97.9% and 87% | OVCAR-5 ovarian 109% and 116% | OVCAR-4 ovarian 92.3% and 35.8% | SK-OV-3 ovarian 94.2% and 106% | IGROV1 ovarian 86.1% and 61.5% | HS 578T breast 85.4% and 96.3% | NCI/ADR-RES ovarian 97.5% and 14.5%
98.7% (inactive) and 0.0919% (active): OVCAR-3 ovarian

O=C(/C=C/c1cccs1)Nc1ncc(Cc2ccc(Cl)c(Cl)c2)s1
inactive: SR leukemia 32.7% | RPMI-8226 leukemia 78.1% | OVCAR-8 ovarian 72.7% | OVCAR-5 ovarian 74.1% | OVCAR-4 ovarian 66.6% | SK-OV-3 ovarian 68.8% | IGROV1 ovarian 64.1% | OVCAR-3 ovarian 40.4% | HS 578T breast 62.4% | NCI/ADR-RES ovarian 60.3%

Nc1ccc(-c2ccc(N)c(Br)c2)cc1Br
inactive: SR leukemia 20.7% | RPMI-8226 leukemia 29% | OVCAR-8 ovarian 59.2% | OVCAR-5 ovarian 63% | OVCAR-4 ovarian 75.5% | SK-OV-3 ovarian 64.4% | IGROV1 ovarian 47% | OVCAR-3 ovarian 51.4% | HS 578T breast 79.5% | NCI/ADR-RES ovarian 29.2%

Clc1cccc(Nc2ncnc3ccc(-c4cncc(-n5cnnn5)c4)cc23)c1
inactive: SR leukemia 71.2% | RPMI-8226 leukemia 35.5% | OVCAR-8 ovarian 75.1% | OVCAR-5 ovarian 65.2% | OVCAR-4 ovarian 90.2% | IGROV1 ovarian 26.1% | OVCAR-3 ovarian 66.1% | HS 578T breast 67.2% | NCI/ADR-RES ovarian 76.4%
active: SK-OV-3 ovarian -4.88%

C=C(C)[C@@H]1CC[C@]2(C(=O)O)CC[C@]3(C)[C@H](CC[C@@H]4[C@@]5(C)CCC(N)C(C)(C)[C@@H]5CC[C@]43C)[C@@H]12 (stereo not given in full)
inactive: OVCAR-8 ovarian 20.8% | OVCAR-5 ovarian 96.6% | OVCAR-4 ovarian 36.8% | SK-OV-3 ovarian 106% | IGROV1 ovarian 74.4% | HS 578T breast 93.1% | NCI/ADR-RES ovarian 69.7%
active: SR leukemia -8.86% | RPMI-8226 leukemia -33.6% | OVCAR-3 ovarian -31.5%

N#CC1C(=O)c2ccccc2C1c1ccccc1 (stereo not given)
inactive: SR leukemia 85.1% and 106% | RPMI-8226 leukemia 111% and 102% | OVCAR-8 ovarian 96.9% and 97.3% | OVCAR-5 ovarian 110% and 104% | OVCAR-4 ovarian 99.5% and 99.2% | SK-OV-3 ovarian 105% and 114% | IGROV1 ovarian 100% and 110% | OVCAR-3 ovarian 84.9% and 107% | HS 578T breast 116% and 105% | NCI/ADR-RES ovarian 108% and 107%

Nc1ccc(S(=O)(=O)c2ccc(N)cc2)cc1
inactive: SR leukemia 99.7% and 121% | RPMI-8226 leukemia 96.7% and 85.4% | OVCAR-8 ovarian 97.2% and 93.1% | OVCAR-5 ovarian 104% and 96.4% | OVCAR-4 ovarian 111% and 117% | SK-OV-3 ovarian 118% and 102% | IGROV1 ovarian 108% and 61% | OVCAR-3 ovarian 121% and 112% | HS 578T breast 106% and 96.8% | NCI/ADR-RES ovarian 101% and 97.2%

Nc1nc(CSc2n[nH]c(N)n2)nc(Nc2ccccc2)n1
inactive: SR leukemia 120% | RPMI-8226 leukemia 102% | OVCAR-8 ovarian 104% | OVCAR-5 ovarian 98.8% | OVCAR-4 ovarian 93.4% | SK-OV-3 ovarian 104% | IGROV1 ovarian 108% | OVCAR-3 ovarian 105% | HS 578T breast 81.5% | NCI/ADR-RES ovarian 105%

COc1ccc(CN2CCc3c(Cl)nc(N)nc3C2=O)c(OC)c1
inactive: RPMI-8226 leukemia 12.7% [100 µM] | OVCAR-5 ovarian 45.1% [100 µM] | OVCAR-4 ovarian 15.2% [100 µM] | HS 578T breast 49.9% [100 µM]
active: SR leukemia 3.87% [100 µM] | OVCAR-8 ovarian 1.04% [100 µM] | SK-OV-3 ovarian 8.93% [100 µM] | IGROV1 ovarian -37.3% [100 µM] | OVCAR-3 ovarian -22.4% [100 µM] | NCI/ADR-RES ovarian 4.29% [100 µM]

CN(C)C1CCN(C(=O)c2ccc(NC(=O)Nc3ccc(-c4nc(N5CCOCC5)c5cccn5n4)cc3)cc2)CC1
active: SR leukemia 8.47% | RPMI-8226 leukemia -20.8% | OVCAR-8 ovarian -0.587% | OVCAR-5 ovarian -0.314% | OVCAR-4 ovarian -26.9% | SK-OV-3 ovarian -30.8% | IGROV1 ovarian -26.4% | OVCAR-3 ovarian -12% | HS 578T breast -32.6%
inactive: NCI/ADR-RES ovarian 85.1%

Cc1ccc(-c2nc3nc(-c4ccc(Br)cc4)nc(N4CCCNCC4)c3o2)cc1
active: SR leukemia -32.2% | RPMI-8226 leukemia -36.9% | OVCAR-8 ovarian -45.6% | OVCAR-5 ovarian -44.4% | OVCAR-4 ovarian -94.2% | IGROV1 ovarian -75.6% | OVCAR-3 ovarian -95.1% | HS 578T breast -30.3% | NCI/ADR-RES ovarian -64.8%
inactive: SK-OV-3 ovarian 110%

COc1cc(C(=O)c2ccccc2C(=O)O)c(OC)c2c1CCCC2
inactive: SR leukemia 67.3% and 94.9% | RPMI-8226 leukemia 108% and 93.7% | OVCAR-8 ovarian 104% and 101% | OVCAR-5 ovarian 112% and 106% | OVCAR-4 ovarian 99.3% and 98.9% | SK-OV-3 ovarian 113% and 106% | IGROV1 ovarian 127% and 105% | OVCAR-3 ovarian 93.3% and 105% | HS 578T breast 103% and 112% | NCI/ADR-RES ovarian 103% and 104%

COc1cc(-c2nn(-c3cccc(NC(=O)CCN4CCN(C)CC4)c3)cc2-c2ccncc2)ccc1Cl
inactive: OVCAR-8 ovarian 35.1% | OVCAR-5 ovarian 67.9% | OVCAR-4 ovarian 59.7% | SK-OV-3 ovarian 23.1% | IGROV1 ovarian 49.7% | NCI/ADR-RES ovarian 39.9%
active: SR leukemia -43.5% | RPMI-8226 leukemia 4.86% | OVCAR-3 ovarian 2.81% | HS 578T breast -0.227%

ON=C1CCCCCCCC1
inactive: SR leukemia 90.9% and 97.5% | RPMI-8226 leukemia 103% and 102% | OVCAR-8 ovarian 102% and 107% | OVCAR-5 ovarian 103% and 105% | OVCAR-4 ovarian 115% and 113% | SK-OV-3 ovarian 100% and 103% | IGROV1 ovarian 113% and 111% | OVCAR-3 ovarian 111% | HS 578T breast 107% and 108% | NCI/ADR-RES ovarian 103% and 105%

CC1(Cc2ccccc2)CC2=C(C(=O)O1)C(c1ccccc1)NC(=O)N2 (stereo not given)
inactive: SR leukemia 76.6% | RPMI-8226 leukemia 94% | OVCAR-8 ovarian 104% | OVCAR-5 ovarian 81.2% | OVCAR-4 ovarian 108% | SK-OV-3 ovarian 98.8% | IGROV1 ovarian 118% | OVCAR-3 ovarian 109% | HS 578T breast 109% | NCI/ADR-RES ovarian 106%

O=C1N=c2ccccc2=C1c1sc(=S)n(C2CC(=O)N(c3ccc(Cl)cc3)C2=O)c1O (stereo not given)
inactive: SR leukemia 36.5% | RPMI-8226 leukemia 103% | OVCAR-8 ovarian 98.6% | OVCAR-5 ovarian 105% | OVCAR-4 ovarian 103% | SK-OV-3 ovarian 103% | IGROV1 ovarian 101% | OVCAR-3 ovarian 109% | HS 578T breast 98.1% | NCI/ADR-RES ovarian 102%

COc1ccc(-c2cc3cnc4ccccc4c3oc2=O)cc1
inactive: SR leukemia 74.6% | RPMI-8226 leukemia 102% | OVCAR-8 ovarian 105% | OVCAR-5 ovarian 101% | OVCAR-4 ovarian 103% | SK-OV-3 ovarian 93.9% | IGROV1 ovarian 106% | OVCAR-3 ovarian 106% | HS 578T breast 100% | NCI/ADR-RES ovarian 102%

COc1cc(-c2[nH]ncc2Nc2ccc(Cl)cc2)cc(OC)c1OC
inactive: SR leukemia 67.7% | RPMI-8226 leukemia 21.1% | OVCAR-8 ovarian 67.5% | OVCAR-5 ovarian 75.7% | OVCAR-4 ovarian 71.6% | SK-OV-3 ovarian 64.3% | IGROV1 ovarian 69.8% | OVCAR-3 ovarian 86.1% | HS 578T breast 66% | NCI/ADR-RES ovarian 61.7%

C=C1C(=O)O[C@@H]2[C@H]3[C@H](COC(C)=O)[C@@H](OC(C)=O)C[C@H]3C(=C)[C@@H](O)C[C@@H]12
inactive: SR leukemia 72.6% | RPMI-8226 leukemia 76% | OVCAR-8 ovarian 92.1% | OVCAR-5 ovarian 97.2% | OVCAR-4 ovarian 110% | SK-OV-3 ovarian 108% | IGROV1 ovarian 101% | OVCAR-3 ovarian 80.9% | HS 578T breast 92.4% | NCI/ADR-RES ovarian 98.6%

CCN(CC)CCOc1ccccc1C
inactive: SR leukemia 111% | RPMI-8226 leukemia 103% | OVCAR-8 ovarian 102% | OVCAR-5 ovarian 97.2% | OVCAR-4 ovarian 111% | SK-OV-3 ovarian 103% | IGROV1 ovarian 109% | OVCAR-3 ovarian 117% | HS 578T breast 119% | NCI/ADR-RES ovarian 124%
